{"source": "PubChem BioAssay (NCI)", "note": "The panel holds about 79,000 compounds, 15% with a hit somewhere; the sample as a whole holds those more often. Unmarked numbers belong to inactive results. Cut-off read from the data, not from the text of the source: active = growth inhibition above about 70%; inactive = the rest.", "data": [{"assay": "NCI Yeast Anticancer Drug Screen. Data for the rad52 strain (AID 147);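 note: 0% = growth of vehicle-treated control cultures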", "details": "S. cerevisiae rad52 mutant growth inhibition; at 1.2 µM; hits give high values", "procedure,_shortened": "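Genetically altered yeast (DNA damage repair defect) treated with compound; inhibition calculated relative to vehicle.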", "units": {"growth inhibition": "%"}, "values": [{"smiles": "CCOP(=O)(OCC)C(Cc1ccccc1)N=C(c1ccccc1)c1ccccc1", "note": "(stereo not drawn)", "growth inhibition": -21}, {"smiles": "CCc1ncnc2cc(OCC3CO3)c(OC)cc12", "note": "(stereo not drawn)", "growth inhibition": 7}, {"smiles": "CCOC(=O)[C@H]1Nc2ccccc2C2c3ccccc3CC21", "note": "(stereo partly drawn)", "growth inhibition": -39}, {"smiles": "O=CNc1ccc2c(c1)C(=O)c1ccccc1-2", "growth inhibition": 8}, {"smiles": "CCOc1ccc2c(c1)c(CC(=O)O)cn2C", "growth inhibition": 0}, {"smiles": "OC1CSCCCSCCSCCCSC1", "growth inhibition": -53}, {"smiles": "N#Cc1c(N)[nH]c2ccc(Sc3ccccc3)cc12", "growth inhibition": 1}, {"smiles": "Cc1ccc(-c2ccc(Nc3c4ccccc4nc4ccccc34)cc2)cn1", "growth inhibition": 6}, {"smiles": "c1ccc2c(c1)NC(NC1Nc3ccccc3N1)N2", "growth inhibition": 0}, {"smiles": "OC(COc1cccc2ccccc12)CN1CCOCC1", "note": "(stereo not drawn)", "growth inhibition": 15}, {"smiles": "CCC/C(Cl)=N\\OC(=O)Nc1ccc(Br)cc1", "growth inhibition": 58}, {"smiles": "COc1ccc(/C=C2\\SC(=S)N(/C=C/c3nc4ccccc4[nH]c3=O)C2=O)cc1OC", "growth inhibition": 7}, {"smiles": "O=C(NNc1ccnc2cc(Cl)ccc12)/C(=C\\c1ccccc1Cl)NC(=O)c1ccccc1", "growth inhibition": 15}, {"smiles": "CSC1=NNC(SC)=NN1", "growth inhibition": -13}, {"smiles": "Cc1c(C2=C(Br)C(=O)N(C)C2=O)c(=O)n(C)c(=O)n1C", "growth inhibition": 11}, {"smiles": "NCCNc1ccc(NCCN)c2c1C(=O)c1c(O)ccc(O)c1C2=O", "growth inhibition": 24}, {"smiles": "Cn1c(=O)c(-c2ccccc2)c(N=[N+]=[N-])c2ccccc21", "growth inhibition": -11}, {"smiles": "CCCCCCCCCCCCCCCCCCOCC(O)COP(=O)(O)OCC1OC(n2cc(F)c(=O)[nH]c2=O)CC1O", "note": "(stereo not drawn)", "growth inhibition": 15}]}]}
